Results as given in article PMC4552634, “A New Set of Chemical Starting Points with Plasmodium falciparum Transmission-Blocking Potential for Antimalarial Drug Discovery” (PLoS ONE, 2015).
Like-named read-outs stand apart in the source and are kept apart here. The campaign covered roughly 13,000 compounds. About 3,200 (25%) showed an effect of 50% or more. This is one part of the list.

Tested on: P. falciparum stage V gametocytes
Parameters: BacTiter-Glo ATP luminescence viability of purified stage V gametocytes in 384-well plates, per cent inhibition versus DMSO
Details: 48 h, 5 µM, inhibitor

Structure (SMILES) | % Inhibition [%] | % Inhibition (% Inhibition) [%]
CN1CCC(N2CCN(Cc3cccc(-c4ccc(-c5nc6ccccc6[nH]5)cc4)c3)CC2)CC1 [TCMDC-133850] | 29.34 | 
Cc1cc(NN=Cc2ccccc2F)c2cccc(C)c2n1 [TCMDC-142068] | -42.7 | 
NC1=NC(c2ccccc2)(c2cccc(O)c2)C(=O)N1CCCc1ccccc1 (stereo not drawn) [TCMDC-132352] |  | -21.91
CC(C)CNCc1ccc(-c2ccc(CNC3CCN(Cc4ccccc4)CC3)cc2)cc1 [TCMDC-140488] | 73.02 | 
COc1ccc(/N=[N+](\[O-])c2ccccc2/[N+]([O-])=N/c2ccc(OC)cc2)cc1 [TCMDC-131243] | -4.101 | 
CCN1CCCC1CN(Cc1ccc(-c2ccc(C(F)(F)F)cc2)cc1)C(=O)Cn1c(CCc2cccc(F)c2F)nc(=O)c2ccccc21 (stereo not drawn) [TCMDC-141061] | 68.75 | 
Cn1nc(-c2ccc(CNC3CCc4ccccc43)cc2)c2cnc(NCCCN3CCCC3)nc21 (stereo not drawn) [TCMDC-135036] | 65.55 | 
Cc1cc(N2CCCC2)nc(Nc2ccc(NC(=O)CC(C)C)cc2)n1 [TCMDC-124715] | 12.42 | 
O=C(Nc1ccc(Cl)cc1)c1cccc(S(=O)(=O)NC2CCN(CC3CCCCC3)C2)c1 (stereo not drawn) [TCMDC-132483] | -5.409 | 
Cc1ccc(Nc2nc(N/N=C/c3ccccc3[N+](=O)[O-])nc(Nc3ccc([N+](=O)[O-])cc3)n2)cc1C [TCMDC-124207] | 32.01 | 
COc1cc2nc(N3CCN(c4nc(N)c5cc(OC)c(OC)cc5n4)CC3)nc(N)c2cc1OC [TCMDC-123865] | 116.7 | 
Cc1cc(NN=Cc2cccc(F)c2)c2cccc(C)c2n1 [TCMDC-142081] | -19.79 | 
CCCC(C)NC(=O)[C@H](Cc1ccccc1)NC(=O)c1ccc(O)c(-c2ccc(OC)cc2)c1 (stereo partly drawn) [TCMDC-140800] | 19.41 | 
CSc1cccc(NC(=O)c2cc3ccccc3oc2=O)c1 [TCMDC-123616] | 19.07 | 
CN(C)C(=S)N=Nc1c(O)[nH]c2ccccc12 [TCMDC-124262] | -39.06 | 
COc1ccc(Nc2nccc(NCC(O)c3ccc(C(F)(F)F)cc3)n2)cc1 (stereo not drawn) [TCMDC-136595] | -79.42 | 
OC1(CNCc2ccccc2)CCN(CCc2c[nH]c3ccc(F)cc23)CC1 [TCMDC-131975] | 35.49 | 
NC(=O)c1cccc(C(=O)Nc2cccc(-c3cccc(-c4nc5ccc(F)cc5[nH]4)c3)c2)c1 [TCMDC-132198] | -10.48 | 
NC(N)=NC(=O)Nc1ccc([N+](=O)[O-])c(Cl)c1 [TCMDC-137468] | -7.379 | 
Cc1cc(C(F)(F)F)n2nc(C(=O)N(C)Cc3cncn3Cc3ccc(F)cc3)cc2n1 [TCMDC-132466] | 29.43 | 
COc1cc2c(cc1C(F)(F)F)N(C(=O)Nc1cc(F)c(F)c(-c3cccnc3)c1)CC2 [TCMDC-139061] | 5.239 | 
CCOc1cc(Cl)c(C(C)NC(=O)c2ccccc2)cc1OCC (stereo not drawn) [TCMDC-123744] | 73.45 | 
CCCC(CC)n1ccc2c3c(N)nc(N)nc3ccc21 (stereo not drawn) [TCMDC-137948] | 17.27 | 

Structure (SMILES) | % Inhibition [%] | % Inhibition (% Inhibition) [%]
O=C(O)C(F)(F)F.OCC1CCN(Cc2ccc(-c3ccc(-c4nc5cc(F)ccc5[nH]4)cc3)cc2)CC1 [TCMDC-133125] | 29.73 | 
CN(C)c1ccc2nc(N)nc(N)c2c1Cl [TCMDC-137862] | -17.95 | 
CCOC(=O)c1ccc(NC(=O)N[C@@H](Cc2ccc(O)cc2)C(=O)NC2CCN(Cc3ccc4c(c3)OCO4)CC2)cc1 [TCMDC-135257] | -19.76 | 
Cc1[nH]c(C)c(-c2ccc(Oc3cccc(Cl)c3)cc2)c(=O)c1Cl [TCMDC-137395] | 75.57 | 
Cc1cc(CNC(=O)[C@H](CC2CCCCC2)Nc2ccc(C#N)c3ccccc23)c(C(F)(F)F)o1 [TCMDC-136628] | -91.12 | 
COc1ccccc1N1CCN(CCCCNC(=O)c2ccc(NC(=O)c3ccc4ccccc4c3)cc2)CC1 [TCMDC-138109] | -15.04 | 
CC(C)Cc1cn(-c2nc(-c3nc4ccccc4[nH]3)cs2)c2ccncc12 [TCMDC-132419] | 3.094 | 
CC1CCN(CC[C@H]2CCCN2S(=O)(=O)c2cccc(NC(=O)c3cc4ccccc4s3)c2)CC1 [TCMDC-141077] | -68 | 
FC(F)(F)c1ccc2nc(-c3ccc(-c4cccc(CN5CCCCC5)c4)cc3)[nH]c2c1 [TCMDC-133886] | -44.09 | 
CN(CCc1ccccn1)c1cccc2c1nc(-c1cccnc1)n2CCNCc1ccccc1 [TCMDC-133439] | -10.58 | 
NC(N)=NN=Cc1cc2ccccc2c2ccccc12 [TCMDC-137671] | 48.28 | 
CN1CCN(C(C(=O)NCc2cc(Cl)cc(Cl)c2)c2ccccc2-c2ccsc2)CC1 (stereo not drawn) [TCMDC-135388] | 68.05 | 
NC1CCCN(Cc2ccc(-c3ccc(-c4nc5ccccc5[nH]4)s3)cc2)C1 (stereo not drawn) [TCMDC-133849] | 41.97 | 
Cc1ccnc(NC(=O)c2cc(-c3cccc([N+](=O)[O-])c3)nc3onc(C)c23)c1 [TCMDC-124591] | 3.347 | 
CCc1cn(C)c2c(N3CCCC3=O)cc(C(=O)N[C@@H](Cc3ccccc3)[C@H](O)CNC3CCCCC3)cc12 [TCMDC-135198] | 56.93 | 
COc1ccc(Cc2cnc(N)nc2N)cc1OCCCOc1ccccc1 [TCMDC-137364] | -5.696 | 
COc1ccc(NC(=O)c2ccc(Br)c(C)c2)cc1N1CCN(CCCCc2ccccc2)CC1 [TCMDC-139035] | -7.283 | 
CCC(CC)n1c(COC)cc2c3c(N)nc(N)nc3ccc21 [TCMDC-137313] | -40.93 | 
CCNc1cc(C(=O)N[C@@H](Cc2ccccc2Cl)[C@H](O)CNC(C)CCCC(C)C)cc(N2CCCCS2(=O)=O)c1 (stereo partly drawn) [TCMDC-135224] | 92.78 | 
CC(C)Cc1nc(N2CCOCC2)c2nnn(Cc3ccccc3)c2n1 [TCMDC-124394] | 7.117 | 
Nc1nc(N)c2cc(NS(=O)(=O)c3ccc(-c4ccccc4)cc3)ccc2n1 [TCMDC-135430] | 5.991 | 
COc1cc2nc(-c3ccccc3)nc(N3CCN(C(=O)c4ccco4)CC3)c2cc1OC [TCMDC-125059] | -9.427 | 
